# High-throughput results (PubChem BioAssay)
# An excerpt weighted towards active compounds, which were near 2.1% of everything screened.
# KLF5 inhibitor = inhibitors of KLF5 expression; DLD-1 KLF5 promoter-luciferase reporter, luminescence; inhibition, % at 5 µM; 290,000 compounds, 0.23% hits; AID 1700;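 active = inhibition above a per-plate limit of that plate's mean compound inhibition plus 3 SD, cut at about 60% in these data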;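 also: 0% = DMSO wells and 100% = LY294002 at 200 µM; higher means less KLF5 promoter-driven luciferase light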
# Platelet DG rel = modulates dense granule release in human platelets. human platelet-rich plasma, SFLLRN dense granule ATP release, luminescence. inhibition, %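 (compounds screened at 7.5 µM in platelet-rich plasma)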. 300,000 compounds, 0.22% hits;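 active = mean replicate score, as percent of positive control, at or above 50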
# Wee1 degr inh = human Wee1 degradation inhibition, primary screen | HeLa Luc-Wee1K328M stability, luciferase luminescence; 100% = proteasome inhibitor MG132 effect | reporter increase, % at 5 µM | 220,000 compounds, 1.2% hits | AID 1321;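 active = activation above the mean of all tested compounds plus 3 SD, set per screening run, cut at about 8.8% in these data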;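 also: cells exposed to compound for 20 h before luminescence read; 0% = DMSO alone and 100% = MG132 at 30 µM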
# Target sequence (P30291 whole entry K328M): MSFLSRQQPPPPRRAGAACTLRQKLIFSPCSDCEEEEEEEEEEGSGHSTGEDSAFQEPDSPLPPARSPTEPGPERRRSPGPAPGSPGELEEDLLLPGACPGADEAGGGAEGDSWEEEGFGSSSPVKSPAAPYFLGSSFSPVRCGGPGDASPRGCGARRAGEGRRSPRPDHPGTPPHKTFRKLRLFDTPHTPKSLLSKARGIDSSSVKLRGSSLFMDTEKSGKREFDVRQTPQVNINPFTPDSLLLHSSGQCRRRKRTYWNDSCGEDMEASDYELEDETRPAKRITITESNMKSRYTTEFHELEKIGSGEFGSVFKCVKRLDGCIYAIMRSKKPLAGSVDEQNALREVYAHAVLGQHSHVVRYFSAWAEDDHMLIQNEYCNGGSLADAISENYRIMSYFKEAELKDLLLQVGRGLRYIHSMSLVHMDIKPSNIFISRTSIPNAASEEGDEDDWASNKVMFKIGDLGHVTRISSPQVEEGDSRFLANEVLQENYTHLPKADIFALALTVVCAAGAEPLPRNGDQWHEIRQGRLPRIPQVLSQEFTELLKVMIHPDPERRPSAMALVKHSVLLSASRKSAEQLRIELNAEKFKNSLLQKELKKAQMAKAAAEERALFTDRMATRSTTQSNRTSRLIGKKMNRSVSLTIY
# HIF activator = HIF pathway transcriptional activation | AID 1910 | activation, % at 7.5 µM (by protocol) | U2OS HRE-luciferase reporter, luminescence; normalized: DMSO 0%, desferrioxamine 100% | 300,000 compounds, 0.32% hits;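 active = mean activation of at least 10% of the iron chelator positive control signal, with at least half of replicates also reaching 10%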
# aSyn UTR inh = 5' untranslated region of α-synuclein, MLPCN primary screen. alpha-synuclein 5'UTR reporter, inhibitor activity. inhibition, % (tested at 7.5 µM). 300,000 compounds, 0.82% hits; in the data active = inhibition above about 60%;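 also: H4 neuroglioblastoma cells stably carrying SNCA 5'UTR luciferase fusion; 0% = DMSO wells and 100% = positive control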
# An asterisk follows results filed as active; x = no result shown.
SMILES,KLF5 inhibitor,Platelet DG rel,Wee1 degr inh,HIF activator,aSyn UTR inh
COc1cccc(CNC(=O)C2CCCN(c3nn4c(=O)cc(C)nc4s3)C2)c1 (centres undefined),-6.2,x,-2.2,x,x
COc1ccc(Br)cc1/C=N/NC(=O)c1ccco1,16.6,-2.9,2.9,0.3,-0.9
COc1ccc(OC)c(CNC(=O)C2CCCN(S(=O)(=O)N3CCC(C)CC3)C2)c1 (centres undefined),-10.1,-11.7,x,24.7*,4.0
O=C(Cc1ccccc1)NNC(=S)NC(=O)c1cccs1,0.7,9.3,-3.1,0.2,75.4*
CC(C)CC(NC(N)=O)C(=O)NCCc1ccc(Cl)cc1Cl (centres undefined),2.9,-30.7,-0.4,-0.4,-3.0
Oc1[nH]c2c(Cl)cc(Cl)cc2c1N=NC(=S)NCC1CCCO1 (centres undefined),-10.0,-13.6,-3.2,0.3,79.3*
Cc1ccnc(NC(=O)c2sc3ccccc3c2Cl)c1,-121.9,24.5,-0.6,-0.1,78.2*
Cc1ccc(/C=N/NC(=O)c2nnn(-c3nonc3N)c2-c2ccc3c(c2)OCO3)s1,-5.7,-2.2,x,-0.4,-12.8
Cc1c(CN(C)C)c2c(n1C)C(=O)c1ccc(Br)cc1-2,-6.7,2.8,0.8,-0.1,-9.5
COc1ccc(CCCc2nc3ccccc3[nH]2)cc1,-15.1,-0.6,9.9*,0.9,-16.4
CCOC(=O)C(C)Sc1nc(-c2ccco2)cc(C(F)(F)F)c1C#N (centres undefined),-4.5,1.7,9.9*,-0.2,-20.8
COc1ccc(/C=N/NC(=O)c2cc3c(OC)ccc(OC)c3[nH]2)cc1O,59.5,8.6,x,0.3,68.3*
CN(Cc1cn(C)nc1-c1cccc(Cl)c1)Cc1nccn1C,-27.0,-1.7,-1.6,0.2,-4.9
Cc1cc(NC(=O)c2ccccc2)n(-c2nc3ccccc3[nH]2)n1,-0.3,-5.2,-2.5,24.2*,14.3
CCc1cccc2sc(N3CCN(C(=O)c4ccc([N+](=O)[O-])o4)CC3)nc12,x,0.1,x,0.3,-49.3
COc1cccc(CC(=O)OCC(=O)N(C)CC(=O)Nc2ccc(F)cc2)c1,x,-16.2,x,0.2,-11.6
Cc1ccccc1S(=O)(=O)Cc1ccc(C(=O)N2CC(C)CC(C)C2)o1 (centres undefined),23.0,-5.4,1.0,x,-8.5
CN1CCN(NC(=O)/C=C/c2cccc([N+](=O)[O-])c2)CC1,-9.0,3.4,x,-0.1,7.0
O=C(Nc1ccc2ccccc2c1)c1ccc(Cl)cc1,-88.0,-6.4,x,-18.5,-23.4
Cc1ccc(-c2noc(CNC(=O)COc3ccccc3C)n2)cc1,-16.3,-0.4,x,-0.1,-10.2
Cc1c(C(=O)OCC(C)C)[nH]c2c1C(=O)CC(c1ccco1)C2 (centres undefined),46.6,1.2,-0.1,2.7,69.9*
Cc1cc(Cl)ccc1OC(C)C(=O)Nc1ccc(C(=O)Nc2ccccc2C(=O)O)cc1 (centres undefined),-20.4,-5.4,x,-0.4,-11.4
CS(=O)(=O)Nc1cccc(C2=NN(C(=O)c3ccccc3Cl)C(c3ccccc3O)C2)c1 (centres undefined),-25.9,-1.0,1.8,-0.1,16.8
Cc1cc(CN(C)Cc2c(C(=O)N3CCCCCCC3)nc3ccc(Cl)cn23)n[nH]1,-10.9,1.9,9.3*,-0.2,1.5
O=C1N=C(N2CCOCC2)S/C1=C/c1cc2c(cc1[N+](=O)[O-])OCO2,-66.9,-25.6,9.1*,1.7,-67.3
SMILES,KLF5 inhibitor,Platelet DG rel,Wee1 degr inh,HIF activator,aSyn UTR inh
O=C(N/N=C/c1ccc(-c2cccc([N+](=O)[O-])c2)o1)c1ccc([N+](=O)[O-])cc1,-10.5,-2.6,9.2*,0.0,0.9
COc1ccc(C(c2nnnn2CC2CCCO2)N2CCC(C(N)=O)CC2)cc1 (centres undefined),-51.9,1.7,3.3,-0.3,-2.2
CC(=O)Nc1ccc(NC(=O)c2cccc(-c3cc4ccccc4oc3=O)c2)cc1,-90.7,-4.4,-1.0,0.6,-30.4
CCOC(=O)c1sc(N=NC2=C(O)CC(C)(C)CC2=O)c(C(=O)OCC)c1C,-6.0,59.5*,-1.2,2.1,-25.0
NC(=S)N=Nc1c(O)n(CCCl)c2ccc(Br)cc12,-0.4,-7.0,-1.9,-0.1,32.1
COc1cccc2c(N/N=C/c3ccccc3)cc(C)nc12,-40.8,-5.1,x,-3.8,21.1
Cc1ccc(N2C(=O)c3ccccc3C2O)nc1 (centres undefined),-50.4,77.6*,-0.2,-1.1,72.7*
Cc1cccc(OCc2nc(-c3ccccn3)n[nH]2)c1,-25.6,1.5,1.4,0.2,-19.8
Cc1nn(CC(=O)Nc2cccnc2)c(C)c1[N+](=O)[O-],-10.3,61.4*,-1.4,-0.1,10.2
COc1ccc2nc(C)cc(N/N=C/c3cccc(OC)c3O)c2c1,2.6,-23.3,x,-3.2,99.8*
COc1ccc(-c2csc(NC(=O)C3CCCCN3S(=O)(=O)c3ccccc3)n2)cc1 (centres undefined),-16.7,-9.3,10.0*,1.8,-13.5
Cc1c(O)cc2n(c1=O)-c1ccccc1C2(C)C,-38.9,7.2,-2.4,-1.6,8.2
CCOc1ccc(OCCC(=O)OCC(=O)N2CCN(S(=O)(=O)c3ccc(Cl)cc3)CC2)cc1,-4.6,-4.5,x,0.2,-7.5
O=C(NCc1ccc2c(c1)OCO2)c1cc(COc2c(F)cccc2F)on1,-41.1,5.2,x,0.8,-26.3
O=S(=O)(Cc1nnnn1-c1ccccc1)c1ccc(Cl)cc1,-27.7,-10.0,x,-0.4,-4.0
Clc1ccc2nc(COc3ccccc3)[nH]c2c1,-115.8,4.0,x,5.6,-150.7
Cn1cc(CN(CCO)Cc2cccs2)c(-c2cccc(Cl)c2)n1,-8.7,57.5*,4.7,0.2,22.1
CS(=O)(=O)N(Cc1ccc(C(=O)NN=C2CCCCCC2)cc1)c1ccccc1,-25.0,4.7,1.0,0.3,8.9
C/C=C/c1ccc(OCCCCOc2ccccc2C(C)=O)c(OC)c1,18.9,5.0,-0.4,-0.3,3.7
COCC(C)n1c(SCc2cc(=O)n3cc(C)ccc3n2)nc2ccccc2c1=O (centres undefined),-12.8,-4.5,-0.6,0.0,64.4*
Cc1cc(C)c2c(CCl)cc(=O)oc2c1,-8.0,3.9,-2.8,1.0,91.1*
COc1ccc(-c2nc(CN3CCN(c4cc(C)nc(C)c4)CC3)c(C)o2)c2ccccc12,-34.4,0.8,1.1,-5.2,67.9*
CC1CCN(S(=O)(=O)c2ccc3c4c2CC(=O)N4CC(C)S3)CC1 (centres undefined),-21.8,-1.2,x,187.3*,-49.7
O=C(NCCCN1CCN(c2ccccc2F)CC1)Nc1ccccc1[N+](=O)[O-],3.1,12.0,4.1,252.4*,11.3
O=C1N=C(N2CCCC2)S/C1=C\C=C\c1ccccc1,-119.5,12.1,0.2,-0.2,-23.5
COc1ccc(NC2CCCN(C(=O)CCCn3cncn3)C2)cc1OC (centres undefined),-8.0,-2.2,x,0.1,-8.5
